According to the supplement of paper PMC3334620:
In all, about 33,000 sequences were measured (“E-score (-0.5 to 0.5)”: median about -0.013, highest 2% from about 0.3 on). The sample holds the highest values, similar sequences and a random draw of the others, so the mix is not that of the screen.

These sequences were tested against T1, Msn1 (UniProt P22148) (assay: PBM E-score (8-mer binding enrichment) (E-score (-0.5 to 0.5)); higher = stronger / more preferred TF binding). Conditions: protein concentration: 200 nM; construct: GST-full length.
T1 sequence: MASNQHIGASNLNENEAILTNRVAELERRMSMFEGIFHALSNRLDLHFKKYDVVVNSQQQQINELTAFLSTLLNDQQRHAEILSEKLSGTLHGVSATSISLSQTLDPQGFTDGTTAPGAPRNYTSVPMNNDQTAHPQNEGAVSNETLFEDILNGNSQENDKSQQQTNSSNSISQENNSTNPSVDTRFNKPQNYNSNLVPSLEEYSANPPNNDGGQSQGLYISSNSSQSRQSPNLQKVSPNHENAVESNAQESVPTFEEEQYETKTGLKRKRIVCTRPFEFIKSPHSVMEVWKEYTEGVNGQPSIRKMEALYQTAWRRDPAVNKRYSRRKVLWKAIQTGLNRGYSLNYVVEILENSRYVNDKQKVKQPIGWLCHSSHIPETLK
In short: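 The E-score, a modified Wilcoxon-Mann-Whitney statistic, was computed by the Universal PBM Analysis Suite for every ungapped eight-base word pooled with its reverse complement. Scans behind it were normalised with masliner after bound GST-tagged yeast transcription factors were detected with fluorescent anti-GST. The proteins, at about 100-200 nM, had been applied to universal all-10-mer Agilent arrays made double-stranded by primer extension.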

| Sequence | PBM E-score |
| --- | --- |
| GGACAAGA | 0.458 |
| TGAGACAA | 0.397 |
| AAGACATC | 0.281 |
| TGGTACCA | -0.0646 |
| GTATGTAA | 0.0384 |
| ATGTCGCG | 0.387 |
| AAGTCCTG | 0.292 |
| GTCCTAAC | 0.36 |
| ATTTGTAA | 0.169 |
| CCGGACAG | 0.227 |
| ACAAGACG | 0.0049 |
| TAGAAGGA | -0.21 |
| CAACCATC | -0.177 |
| CACCCGTA | -0.0199 |
| GGTCAAAC | 0.114 |
| GTACAAAC | 0.421 |
| CGAGCACG | -0.175 |
| GGACAATA | 0.464 |
| CTATGACA | 0.375 |
| AAAAAATG | 0.287 |
| CCAGACAG | -0.094 |
| CATGACAG | 0.13 |
| GAGCCCGA | -0.128 |
| CCTAGCCA | -0.0603 |
| CCACTGGA | -0.216 |

| Sequence | PBM E-score |
| --- | --- |
| ATGCGTTA | -0.0377 |
| AACTTGAG | -0.212 |
| AGGCGTAG | -0.189 |
| AGGACAGG | 0.28 |
| AGACAACA | 0.248 |
| ACAAATAT | 0.404 |
| ATCAGACC | -0.192 |
| GTGCGGGA | -0.0606 |
| ATGTACAA | 0.36 |
| ACGTTGTC | 0.119 |
| CAGCGAAG | -0.193 |
| AAAATTAA | 0.187 |
| ACTATGTC | 0.292 |
| AACTTGTG | 0.132 |
| CAAATTTG | 0.32 |
| ATGTCGTA | 0.395 |
| TCCTGAGA | 0.0942 |
| CACACATA | 0.0356 |
| AGACATTC | 0.445 |
| GTGGACGA | 0.18 |
| AAATATGA | 0.154 |
| ATCTGTCA | 0.159 |
| CTACATTC | -0.121 |
| ATGTCCCC | 0.479 |
| AGGGGACT | -0.151 |

| Sequence | PBM E-score |
| --- | --- |
| GCTCAACA | -0.0111 |
| ACCAGAGC | -0.124 |
| GGACATTA | 0.489 |
| GATCTGTA | -0.0087 |
| CTATTAAA | 0.179 |
| GTATGGAA | -0.0401 |
| CCGTGACA | 0.164 |
| ATATCTGG | 0.045 |
| ATGTGTCA | 0.217 |
| GCTGTCCC | -0.0712 |
| GCCGATTA | -0.0616 |
| TCGACAAA | 0.378 |
| GTCCGAAA | 0.312 |
| CGACTTTA | 0.201 |
| AGCCTCCG | -0.213 |
| CCGTCCAG | -0.00159 |
| ATCGTATG | 0.0884 |
| TACTTCAA | 0.16 |
| CTGCAAGC | -0.17 |
| CCATGTCG | 0.239 |
| GATGTCCC | 0.462 |
| GCAGACAC | 0.203 |
| CGAGGACA | 0.453 |
| AAATGGAT | -0.0165 |
| CATTGTCG | 0.21 |

| Sequence | PBM E-score |
| --- | --- |
| GCCCAGAA | 0.0114 |
| ACATATCG | 0.231 |
| CACATGAC | -0.0252 |
| CCCTTACC | -0.181 |
| CCAGGGAC | 0.0428 |
| AAGACACT | 0.163 |
| AGCCACGA | -0.181 |
| AATGTCGG | 0.33 |
| GGAGCTCA | -0.0253 |
| AGACATAC | 0.327 |
| AATAACTC | 0.00363 |
| ACTGTCGC | -0.134 |
| GCACCGAA | 0.0642 |
| AAGACACA | 0.169 |
| AAGACATT | 0.414 |
| CCTCCGGA | 0.102 |
| GGGCCTAA | -0.0118 |
| ACACTTGG | -0.0164 |
| ACAGTCGA | -0.0747 |
| CTCGTCCC | 0.228 |
| CTATTGTC | 0.288 |
| GACTCCTC | -0.149 |
| CTCAGGAC | 0.243 |
| AGGGACGA | 0.261 |
| CCCAGCAC | -0.148 |

| Sequence | PBM E-score |
| --- | --- |
| CCGCTAAG | 0.0391 |
| AAACAAAA | 0.127 |
| ATAGACAG | 0.202 |
| ACATGGAT | 0.162 |
| ACATTTTG | 0.34 |
| CTGAGCGA | 0.0585 |
| ACAATGTG | 0.0288 |
| AACCATGT | 0.0974 |
| ATACAGCA | 0.103 |
| ACACAAGC | 0.0155 |
| ACAAACTG | 0.158 |
| GACAAAAC | 0.451 |
| GGCAGACA | 0.079 |
| CGAGGAGA | -0.141 |
| CACATGTC | 0.431 |
| TAAGCTCA | -0.0986 |
| GTCTCAGA | 0.0346 |
| ATCCTAAA | -0.0285 |
| CATAGTAG | 0.0607 |
| CGACATCC | 0.0825 |
| GACATACC | 0.4 |
| CACACTGG | -0.259 |
| CGATAAAG | 0.119 |
| ATTCGGAC | 0.339 |
| TCTTGTCA | 0.238 |

| Sequence | PBM E-score |
| --- | --- |
| AGGATACG | -0.105 |
| ACACATAA | 0.217 |
| TCCTTCGA | 0.11 |
| TAAATCCA | 0.0101 |
| GGAAGACA | 0.251 |
| ATCGCAAC | -0.0713 |
| AGCAAAAT | 0.174 |
| CACATCCC | -0.14 |
| ACATGTCT | 0.436 |
| CGGTGTCA | 0.0418 |
| GCCATTGA | 0.00063 |
| GACACACC | 0.235 |
| GTCCGGAC | 0.406 |
| GCGAGGAC | 0.0256 |
| ATATTCCG | 0.321 |
| CAATTCAG | 0.0996 |
| ATCCGAAG | 0.0243 |
| GATGGACA | 0.443 |
| TAGGTAGA | 0.0723 |
| AGCGAACG | -0.274 |
| AAGGCTAG | 0.0752 |
| AGAGGACA | 0.353 |
| CCACCAAC | -0.0306 |
| CGCGGTGC | -0.123 |
| CCCTAAAC | -0.171 |

| Sequence | PBM E-score |
| --- | --- |
| AGGATGTA | -0.0489 |
| AGGTAATC | -0.139 |
| AGGTGTCC | 0.263 |
| GAGGACCC | -0.218 |
| AATGGTCG | -0.0526 |
| CACAAGTC | 0.0697 |
| ATTTTGTA | 0.209 |
| GGACTCAC | -0.116 |
| AGACAACC | 0.208 |
| GACAAGAC | 0.311 |
| CTCAGACC | -0.138 |
| CGTCTGCA | 0.0663 |
| CCGAACAG | 0.0877 |
| ACATTGTA | 0.143 |
| CTCCGGAC | 0.224 |
| AAGTCCTA | 0.409 |
| CACCATAG | -0.153 |
| CCGTCCTA | -0.0332 |
| AGCACATC | -0.0251 |
| CTTCACTA | -0.0698 |
| AGGGACAA | 0.487 |
| AGGCACCC | -0.241 |
